Pf growth 96h: Primary qHTS for delayed death inhibitors of the malarial parasite plastid, 96 hour incubation | Potency, µM (titrated, usually from 28.7 µM), inactives show top-dose activity change, negative = inhibition, actives largely listed as inhibitors | AID 504834, 2011 | P. falciparum luciferase reporter growth, 96 h | actives 6.9% (n = 320,000); note: % is set by controls: 0 for no effect and ±100 for the full control effect
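Erythrocytes infected with luciferase-expressing P. falciparum were dispensed at 2% hematocrit and 0.05% parasitemia (final), then incubated with compounds 96 hours at 37 C in 5% CO2. Luminescence after detection reagent addition reported growth.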
NS1 function inh: qHTS Assay for Inhibitors of Influenza NS1 Protein Function; Potency, µM (top dose mostly 46.1 µM), inactives show at the highest dose activity, positive = more growth; actives 0.4% (n = 270,000); calls by dose curve; note: actives are rising curves; nearly all actives have a fitted effect of over 50% in size
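In this qHTS, NS1 from influenza A is expressed in budding yeast, where it slows growth. Cells are switched from glucose to 2% galactose medium (pH 6.0, -URA), treated with compound, and growth recovery is read at OD600.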
VACV mCherry inh: qHTS for Stage-Specific Inhibitors of Vaccinia Orthopoxvirus: mCherry Reporter Primary qHTS; Vaccinia virus mCherry reporter infection, fluorescence; Potency, µM (highest dose often 36.5 µM), for inactives: at the highest dose activity change, negative = inhibition, usual class: inhibitors; actives 0.63% (n = 310,000); calls by dose curve; tested in A549 cells; note: % is set by controls: 0 for no effect and ±100 for the full control effect; nearly all actives have a fitted effect of over 35% in size
HCV inhibitor: qHTS Assay for Inhibitors of Hepatitis C Virus (HCV); actives 3.4% (n = 340,000); AID 651820, 2012; Huh7.5.1 HCVcc-Cre infection, luciferase reporter, 44 h; Potency, µM (titrated, usually from 41.8 µM), for the others: at the highest dose activity change, negative = inhibition, actives largely listed as inhibitors; note: % is set by controls: 0 for no effect and ±100 for the full control effect
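Seed cells (1,000/well) for 4 h; treat with compound and infect with HCVcc-Cre, moi about 0.5. Incubate 44 h, then detect luciferase activity.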
Pf growth 48h: Primary qHTS for delayed death inhibitors of the malarial parasite plastid, 48 hour incubation; P. falciparum luciferase growth in erythrocytes, 48 h; Potency, µM (doses to about 28.7 µM), for inactives: at the highest dose activity change, negative = inhibition, actives largely listed as inhibitors; actives 5.9% (n = 310,000); AID 504832, 2011; note: % is set by controls: 0 for no effect and ±100 for the full control effect
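In quantitative HTS format, infected erythrocytes bearing luciferase-reporter parasites were treated for a single generation at 37 C. Luminescence after adding detection reagent served as the growth measure.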
VACV Venus inh: qHTS for Stage-Specific Inhibitors of Vaccinia Orthopoxvirus: Venus Reporter Primary qHTS | actives 0.46% (n = 330,000) | Vaccinia virus Venus reporter expression, fluorescence | AID 720580, 2013 | Potency, µM (series often up to 36.5 µM), for the others: top-dose activity change, negative = inhibition, most hits filed as inhibitors; calls by dose curve; tested in A549 cells; note: % is set by controls: 0 for no effect and ±100 for the full control effect; nearly all actives have a fitted effect of over 30% in size
* = called active by the depositor; i = inactive; ? = inconclusive; · = no result given; [ ] = remark or other dose. Compounds with a hit are over-represented: about 11% of the library has one in this group of screens. Unless noted, calls come from the whole dose curve; as a rule, active = well fitted inhibition curve with a large enough effect; inconclusive = small, poorly fitted or top-dose-only effect, or another doubt; inactive = no such curve, though single readings can be large or run the other way. Potency is the fitted concentration of half-maximal effect.

SMILES | Pf growth 96h | NS1 function inh | VACV mCherry inh | HCV inhibitor | Pf growth 48h | VACV Venus inh
Cc1nnc(N2CCC(C(=O)NC3CCCCC3)CC2)c2nn(-c3ccccc3)c(C)c12 | · | · | i | · | · | -9%
CC(=O)Nc1nonc1-n1nnc(C(=O)NCc2ccccc2)c1C | 2.3µM* | 8% | · | -19% | -28% | ·
COc1ccc(C2CCCN2CC(O)COc2ccccc2C(C)C)cc1 (configuration not stated) | 13µM* | -3% | ? | ? | 12µM* | -4%
CC1(C(=O)Nc2ccc3c(c2)OCO3)CCN1C(=O)Cc1cc(F)ccc1F (configuration not stated) | · | · | 3% | · | · | 0%
CCC(C)NC(=O)CCCCCn1c(=O)[nH]c2cc(OC)c(OC)cc2c1=O (configuration not stated) | -3% | 4% | · | 14% | ? | ·
Cc1ccc(S(=O)(=O)N(C)c2ccc(C(=O)NCC(c3ccco3)N(C)C)cc2)cc1 (configuration not stated) | ? | · | · | 17% | ? | ·
Cc1ccc(NC(=O)CN2CCc3ccccc3C2)cc1S(=O)(=O)N1CCOCC1 | ? | 5% | i | ? | -8% | -12%
CCN(CC)c1ccc(/C=N/NC(=O)Cc2ccc(OC)c(OC)c2)cc1 | -21% | 2% | i | -21% | ? | 0%
O=C(CSc1ncnc2c1cnn2-c1ccccc1)NC1CCCC1 | 62% | · | i | 10µM* | 54% | -11%
CCOC(=O)C1CCN(C(=O)Nc2ccc3nc(-c4ccco4)c(-c4ccco4)nc3c2)CC1 | ? | 21% | · | ? | 10µM* | 3%
CCCCNc1c(-c2ccc(OC)c(SC3CCCCC3)c2)nc2cc(C)ccn12 | ? | · | -49% | 4µM* | 9.3µM* | ?
CCOc1cc(/C=C\[N+](=O)[O-])ccc1OCC(=O)Nc1ccccc1C | 11% | -121% | -13% | 11µM* | 5% | ?
COc1ccc(N2C(=O)C(CN3CCN(C)CC3)C2c2ccccc2)cc1 (configuration not stated) | 0% | 5% | · | 35µM* | -15% | ·
COc1cc(OC)cc(C(=O)c2c(C)c(C#N)c3ccccn23)c1 | ? | -2% | · | ? | 8.3µM* | ·
COc1ccc(OC)c(S(=O)(=O)N(C)CC(=O)N2CCOCC2)c1 | 14% | -3% | · | 18% | ? | ·
FCCCOc1ccc(-c2ccnc(-c3ccccc3)n2)cc1 | 0% | -3% | · | ? | 25% | -5%
O=C(NNC(=O)c1ccccc1F)c1ccc(S(=O)(=O)N2CCCC2)cc1 | · | · | -15% | 9% | · | -9%
CCCCCCCCCCCC[N+](C)(C)CCOc1ccccc1 | 2.4µM* | · | · | · | 4.3µM* | ·
CC1CCc2c(sc3ncnc(NCCCOC(C)C)c23)C1 (configuration not stated) | -9% | -8% | -7% | 10µM* | · | -28%
Cc1nn(-c2ccc(C(=O)O)cc2)c(C)c1Cl | 34% | -4% | 0% | 0% | 53% | -13%
O=c1[nH]c(=O)n(Cc2ccccc2)c(O)c1/C=C1\C=Nc2ccccc21 | -52%[5.75 µM] | · | · | -5% | -7% | ·
COCCN(Cc1cc2cc(C)ccc2n2nnnc12)C(=S)Nc1cccc(C)c1 | -22% | · | · | 11µM* | 5.2µM* | ·
Cc1ccccc1NC(=S)NCc1ccco1 | 0.33µM* | 0% | -5% | ? | 8% | -1%
CCN(CC)CCOc1ccccc1C(=O)CCc1ccccc1 | ? | · | · | · | -15% | ·
